Reference: PubChem BioAssay (NCI)
This is part of a sample that, as a whole, favours compounds with a hit. Of some 83,000 tested, about 20% had one in any assay.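 Method: cells in 96-well plates; compound added at one concentration; 48 h incubation; percent growth measured; values under 10 scored active.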 A number with no mark means an inactive call. Activity calls are given as the source filed them.

Assays:
Test in all cases: NCI-60 one-dose screen, 48 h (100 = growth as untreated, 0 = no growth, -100 = all killed)
Conditions in all cases: 10 µM unless noted
[1] = test system: T-47D breast
[2] = test system: BT-549 breast
[3] = test system: MDA-MB-435 melanoma
[4] = test system: SW-620 colon
[5] = test system: MCF7 breast
[6] = test system: HCT-116 colon
[7] = test system: HCC-2998 colon
[8] = test system: KM12 colon

SMILES | growth [1] | growth [2] | growth [3] | growth [4] | growth [5] | growth [6] | growth [7] | growth [8]
Cc1ccc2c(c1)CC(O)CC1C(=O)N(CCO)CC(=O)N21 (stereo not given) | 93.1% | 103% | 106% | 106% | 96.8% | 95.9% | 104% | 105%
COc1cccc(NC(=O)c2sc3nc(C)c(C(=O)c4ccccc4)cc3c2N)c1 | 88.6% | 91.8% | 29.9% | 91.4% | 69.5% | 95.9% | 109% | 88%
C=CCNc1nc(O)c(/C=C2\C=Nc3ncccc32)s1 | -8.68% (active) | -29.5% (active) | 21.1% | 7.39% (active) | 3.5% (active) | 6.31% (active) | 44.6% | 7.86% (active)
CC(=O)/C(Br)=C/c1ccc(Br)o1 | 44.8% | 52.1% | 62.4% | 15.4% | 33% | -66.2% (active) | 93.4% | 105%
Nc1n[nH]c2cccc(C#Cc3cccc(C(=O)Nc4ccc(Cl)c(C(F)(F)F)c4)c3)c12 | 33.5% | 78.3% | 42.8% | 61.8% | 50.2% | 28.5% | 49.4% | 59.4%
c1ccc(-c2nc(N3CCNCC3)c3oc(-c4ccccc4)nc3n2)cc1 | -41.9% (active) | 106% | -93.9% (active) | -77.7% (active) | -62.3% (active) | -31.7% (active) | -87.5% (active) | -75.4% (active)
Clc1ccc(C2=Nn3c(nnc3-c3cc(Cl)cc(Cl)c3Cl)SC2)cc1 | 63.2% | 31.4% | -15.6% (active) | 19.1% | 7.6% (active) | 13.7% | -8.03% (active) | 23.5%
CC(=O)O[C@H]1CC[C@@]2(C)C(=CC[C@@H]3[C@@H]2CC[C@]2(C)C(Cl)=C(c4nc5ccc(Cl)cn5c4NC(C)(C)C)C[C@@H]32)C1 | 94.4% | 105% | 93.8% | 98.3% | 91.9% | 86.6% | 112% | 94.5%
O=C1C(Nc2ccc(Br)cc2)=C(I)C(=O)c2ncccc21 | -41.3% (active) | 63.9% | -79% (active) | -24.6% (active) | -35.4% (active) | -36.2% (active) | 87.3% | 49.9%
Cc1cc(C)n(C(=O)CSc2nc3sc4c(c3c(=O)n2-c2ccccc2)CCCCC4)n1 | 89.9% | 100% | 105% | 102% | 95.1% | 104% | 109% | 105%
CN1CCN(CC(=O)N(C)c2ccc(N=C(c3ccccc3)c3c(O)[nH]c4ccc([N+](=O)[O-])cc34)cc2)CC1 | 89.7% | 64.4% | 23.5% | 48.4% | 21.9% | 24% | 78.7% | 13.1%
O=C(Nc1ncc(Cc2ccc(Cl)cc2)s1)C1=NCCCCN1 | 92.5% | 104% | 101% | 103% | 89.1% | 100% | 118% | 103%
CCOC(=O)C1=C(c2ccccc2)N=C2SC=C(c3cccc([N+](=O)[O-])c3)N2C1c1ccc(O)cc1 (stereo not given) | 93.5% | 95.1% | 101% | 97.6% | 95.1% | 100% | 101% | 99.7%
CN1CCN(Cc2ccc(NC(=O)c3cncc(C#Cc4cnc(N)c5ncccc45)c3)cc2Cl)CC1 | 121% | 105% | 94.2% | 2.96% (active) | 65.6% | 14.6% | 106% | 23%
COC(=O)[C@H](C)NC(=O)c1ccc(NC(=O)c2[nH]c(C)c(Cl)c2Cl)c(OCCN)c1 | 99.6% | 97% | 104% | 102% | 81.5% | 106% | 95.4% | 92.5%
C=CCn1c(SCC(=O)Nc2ccc(C(=O)/C=C/c3cc(OC)c(OC)c(OC)c3)cc2)nnc1-c1cc(-c2ccc(S(N)(=O)=O)cc2)nc2ccccc12 | 81.1% | 75.2% | 80.2% | 76.8% | 26.5% | 17.2% | 105% | 59.8%
C=C(C)[C@@H]1CCC[C@]2(C(=O)OC)CC[C@]3(C)[C@@H](CC[C@@H]4[C@@]5(C)CCCNC(C)(C)[C@@H]5CC[C@]43C)[C@@H]12 | 75.9% | 93.9% | 92.9% | 86.7% | 86.5% | 93.3% | 96.3% | 85.8%
COc1ccc(Cn2cc(C(=O)N=Nc3c(O)[nH]c4ccc(Br)cc34)nn2)cc1 | 106% | 111% | 101% | 107% | 86.3% | 77% | 98.5% | 104%
O=c1oc2ccccc2cc1-c1nn(-c2ccccc2)cc1/C=N/Nc1nc(-c2ccccc2)c(N=Nc2ccccc2)s1 | 57.4% | 61.8% | -27.8% (active) | 43.4% | 44.3% | 56.9% | 85.6% | 44.7%
c1ccc(Cn2cc3c(c2)-c2nc(Nc4ccccc4)ncc2CC3)cc1 | 74.3% [100 µM] | 87.6% [100 µM] | 96% [100 µM] | 92% [100 µM] | 70.5% [100 µM] | 80.6% [100 µM] | 99.9% [100 µM] | 87% [100 µM]
C#CC(F)(F)[C@]1(O)CCC2C3CCC4=CC(=O)CCC4=C3[C@@H](c3ccc(N(C)C)cc3)C[C@@]21C (stereo not given in full) | 44% | 88.7% | 103% | 103% | 57.8% | 71.2% | 111% | 99.3%
O=C(CSc1nnc(-c2ccc(Cl)c(Cl)c2)n1-c1ccccc1)Nc1ccc(C(=O)/C=C/c2ccc(Cl)cc2)cc1 | 81.8% | 77.5% | 94.3% | 94.4% | 68.1% | 6.82% (active) | 110% | 99.3%
CNC(=O)c1cc(Oc2ccc3nc(NC(=O)c4cc(C(F)(F)F)cc(C(F)(F)F)c4)sc3c2)ccn1 | 0.372% (active) | 11.4% | 12.1% | 40.2% | 9.82% (active) | 12.4% | 35.2% | 15.5%
CC(C)(C)[C@H](OCc1cn([C@H]2C[C@@H](O)[C@@H](CO)O2)c(=O)[nH]c1=O)c1ccc(C#Cc2ccccc2)cc1[N+](=O)[O-] | 53.6% | 27.6% | 92.6% | 101% | 3.01% (active) | 32.3% | 87.1% | 84.9%
COC(=O)CNC(=O)c1ccc(NC(=O)c2[nH]c(C)c(Cl)c2Cl)c(O[C@H]2CCNC2)c1 | 101% | 102% | 105% | 103% | 105% | 96.1% | 115% | 104%
COc1cc(-c2c(-c3ccccc3)c[nH]c2C(=O)NCCCO)c(OC)c2c1OCO2 | 90.9% | 106% | 104% | 102% | 110% | 106% | 110% | 125%
CCN(CC)CCOc1ccc(/C(=C(\C)Cc2ccc(OC)cc2)c2ccc(O)cc2)cc1 | 20.3% | 56.7% | -67.8% (active) | -25.2% (active) | -14.8% (active) | -34.8% (active) | 0.439% (active) | 32.4%
Cc1nc2cccc(NCc3ccc(C(=O)NO)cc3)c2c(=O)n1-c1ccccc1 | 17.5% | 73.4% | 27% | 7.22% (active) | 67.1% | -32.6% (active) | 86.3% | 29.8%
CC(=O)c1c(/C=C/c2ccc(C)cc2)c2ccccc2[nH]c1=O | 85.7% | 95.1% | 96.1% | 95.1% | 88.7% | 91.7% | 96.5% | 100%
CC(=O)Oc1ccccc1C(=O)N(Cc1ccc2c(Cl)cc(Cl)c(O)c2n1)c1ccccc1 | 40.7% | 77.3% | 54.3% | 29.1% | 34.7% | 30.9% | 60.1% | 39.6%
